Assay outcomes (PubChem)
EPAC1 ag: activates human EPAC1 exchange factor | actives 0.073% (n = 360,000) | EPAC1 agonist qHTS, biochemical assay; response scale: 100% = response to 6.5 mM cAMP | Potency, µM (titrated, usually from 154 µM), without a hit: at the top dose activation, most hits filed as activators | AID 720707 | O95398; further: nearly all actives have a fitted effect of over 60% in size
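Nucleotide exchange by EPAC1 (100 nM) on Rap1B–BODIPY-GDP (250 nM) in the presence of 50 uM GDP is tracked fluorescently at 480/540 nm over 30 min. Signals are normalized to a 6.5 mM cAMP control.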
EPAC1 antagonist: EPAC1 (human) antagonism; EPAC1 GEF assay, Rap1b-BODIPY-GDP exchange fluorescence; actives 0.14% (n = 360,000); Potency, µM (doses to about 115 µM), without a hit: top-dose activity change, negative = inhibition, hits mostly inhibitors; O95398;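 further: plate controls were vehicle for no effect and positive control for full effect; nearly all actives have a fitted effect of over 50% in size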
RGS4 inhibitor: inhibitors of human regulator of G protein signaling 4; P49798; Transcreener GDP fluorescence polarization, RGS4-accelerated GTP hydrolysis; Potency, µM (doses to about 114 µM), for inactives: at the highest dose activity change, negative = inhibition, hits mostly inhibitors; actives 0.039% (n = 390,000); AID 504845; further: on the % scale 0 is the no-effect control and ±100 the full control effect; nearly all actives have a fitted effect of over 75% in size
Target sequence (P49798 whole entry, looked up): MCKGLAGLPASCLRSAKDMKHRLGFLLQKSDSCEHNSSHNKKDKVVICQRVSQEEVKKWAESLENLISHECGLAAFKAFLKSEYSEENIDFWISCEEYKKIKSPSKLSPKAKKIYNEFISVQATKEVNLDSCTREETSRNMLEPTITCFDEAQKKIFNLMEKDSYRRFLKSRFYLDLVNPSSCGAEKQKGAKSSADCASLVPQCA
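MLSMR compounds (23 nl, pin-transferred) preincubated 10 min at room temperature with a 500nM (2x) first reagent, then RGS4 at 900nM (2x) plus Transcreener GDP mix added; fluorescence polarization (620/688 nm) read before and after 90 min at 30 °C.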
ERG-DNA inh: blocks human ERG Ets domain binding to DNA | Potency, µM (top dose mostly 76.9 µM), for the others: at the top dose FP activity, negative = inhibition, actives largely listed as inhibitors | AID 624246 | actives 0.028% (n = 370,000) | P11308 | fluorescence polarization, His-ERG Ets domain / labelled DNA; active means well fitted inhibition curve with a large enough effect in the polarisation, with a control signal flat; inconclusive means small, poorly fitted or top-dose-only effect, or effect the other way, or a change in a side signal; inactive means no such curve, though single readings can be large or run the other way; the % refers to the polarisation;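 further: polarization taken with two DNA probes labelled with fluorescein and Texas red; % of control where 0% means no effect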
Target sequence (P11308 whole entry, looked up, the tested form may be a part): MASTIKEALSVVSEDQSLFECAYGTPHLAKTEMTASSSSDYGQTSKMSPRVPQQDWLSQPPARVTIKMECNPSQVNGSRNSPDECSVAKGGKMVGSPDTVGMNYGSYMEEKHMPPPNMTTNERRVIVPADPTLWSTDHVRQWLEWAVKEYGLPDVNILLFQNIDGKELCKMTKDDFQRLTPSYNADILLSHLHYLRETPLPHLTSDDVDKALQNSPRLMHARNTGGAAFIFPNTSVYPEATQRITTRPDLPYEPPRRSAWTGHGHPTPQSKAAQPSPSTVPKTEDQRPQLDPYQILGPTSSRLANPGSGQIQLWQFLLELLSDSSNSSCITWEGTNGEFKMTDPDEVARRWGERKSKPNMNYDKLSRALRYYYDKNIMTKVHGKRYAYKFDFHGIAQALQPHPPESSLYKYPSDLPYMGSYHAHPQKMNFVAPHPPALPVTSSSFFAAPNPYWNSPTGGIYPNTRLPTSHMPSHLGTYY
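His-tagged ERG Ets domain (1 uM in the protein solution; 300mM KCl, 50mM Tris-HCl, 1mM EDTA, 1mM DTT, pH 7.5) received compound, then a probe mix of 5 nM fluorescein-DNA and 100nM Texas-615-DNA. Fluorescence polarization was read for both dyes.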
EPAC2 antag: antagonists of human EPAC2; EPAC2 GEF exchange of Rap1B-BODIPY-GDP, fluorescence; Potency, µM (top dose mostly 114 µM), inactives show at the highest dose activity, negative = inhibition, actives largely listed as inhibitors; actives 0.18% (n = 360,000); further: on the % scale 0 is the no-effect control and ±100 the full control effect; nearly all actives have a fitted effect of over 45% in size
EPAC2 agonist: activates human EPAC2 exchange factor; Potency, µM (highest dose often 154 µM), for inactives: top-dose activation, usual class: activators; actives 0.079% (n = 360,000); EPAC2 activation, biochemical qHTS; response scale: 100% = 6.5 mM cAMP response; Q8WZA2; further: nearly all actives have a fitted effect of over 50% in size
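Each well held 100 nM EPAC2, 250 nM RAP1B-BODIPY-GDP and 50 uM GDP. Fluorescence, read at 5-min intervals to 30 min, was referenced to a 6.5 mM cAMP positive control.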
* = called active by the depositor; ! = a repeat was not active; [ ] = dose if it differs, or a comment. An excerpt weighted towards active compounds, which were near 0.4% of everything screened. Unless noted, the call rests on the fitted dose curve; in most records, active means well fitted curve in the direction sought with a large enough effect; inconclusive means small, poorly fitted or top-dose-only effect, or another doubt; inactive means no such curve, though single readings can be large; an effect the other way counts as inactive or inconclusive. Potency means the concentration at half of the fitted maximal effect.

Results for Cc1cn(C2CC3OCC(NC(=O)C(NC(=O)OC(C)(C)C)C(C)OCc4ccccc4)C3O2)c(=O)[nH]c1=O (stereo not given) ?
RGS4 inhibitor: -15%

How did COc1cc(NS(=O)(=O)c2ccc(-c3cc(C)no3)cc2)cc(OC)c1 do in these assays?
RGS4 inhibitor: inconclusive; ERG-DNA inh: 4%

Results for O=C1SC(Nc2ccccc2)C(=O)N1c1ccccc1 (stereo not given) ?
RGS4 inhibitor: 5%

Results for CC(=O)NC(c1ccc(Cl)cc1)c1ccc2cccnc2c1O (stereo not given) ?
EPAC1 ag: -2%; EPAC1 antagonist: -12%; RGS4 inhibitor: 13%; ERG-DNA inh: 1%; EPAC2 antag: 20µM*; EPAC2 agonist: 9%

How did CC(NC(=O)c1cc(S(=O)(=O)N2CCOCC2)ccc1N1CCCC1)c1ccc(Cl)c(Cl)c1 (stereo not given) do in these assays?
EPAC1 ag: 56µM*; EPAC1 antagonist: 7%; RGS4 inhibitor: 10%; ERG-DNA inh: -2%; EPAC2 antag: 14%; EPAC2 agonist: 6%

How did CC[C@H]1C(c2ccc(F)cc2)=NN(c2ccccc2)[C@@H]1CO do in these assays?
EPAC1 ag: -14%; EPAC1 antagonist: -14%; RGS4 inhibitor: -17%; ERG-DNA inh: -11%; EPAC2 antag: 50µM*; EPAC2 agonist: 3%

Results for O=C(Nc1ccc(N2CCOCC2)cc1)Nc1ccc2nc(-c3ccco3)c(-c3ccco3)nc2c1 ?
EPAC1 ag: 5%; EPAC1 antagonist: 15%; RGS4 inhibitor: -26%; ERG-DNA inh: inconclusive; EPAC2 antag: 8%; EPAC2 agonist: 7%

How did Cc1ccc(C2=NC(=O)/C(=C/c3cc(O)c(O)c(Br)c3)S2)cc1 do in these assays?
EPAC1 ag: 2%; EPAC1 antagonist: 10µM*; RGS4 inhibitor: inconclusive; ERG-DNA inh: 23%; EPAC2 antag: -22%; EPAC2 agonist: -1%

Results for CC(C)c1ccc(C2C3=C(CC(c4ccco4)CC3=O)Nc3nc(C(F)(F)F)nn32)cc1 (stereo not given) ?
RGS4 inhibitor: -22%

Results for Cc1cc(=O)n2[nH]c(C)c(-c3ccccc3)c2n1 ?
EPAC1 ag: -2%; EPAC1 antagonist: 3%; RGS4 inhibitor: -26%; ERG-DNA inh: -2%; EPAC2 antag: 6%; EPAC2 agonist: 2%

What do the screens show for `CC(C)CCNc1c(-c2cccs2)nc2ccccn12`?
EPAC1 ag: 3%; EPAC1 antagonist: -14%; RGS4 inhibitor: -11%; ERG-DNA inh: 4%; EPAC2 antag: 45µM*; EPAC2 agonist: -1%

Results for CC1Cc2cc(S(=O)(=O)NCc3ccc(Cl)cc3)ccc2N1C(=O)C1CCC1 (stereo not given) ?
RGS4 inhibitor: 8%; ERG-DNA inh: -1%

What do the screens show for `CN1CCN(CCCN2c3ccccc3Sc3ccc(C(F)(F)F)cc32)CC1`?
EPAC1 ag: -8%; EPAC1 antagonist: 1%; RGS4 inhibitor: 19µM*!; ERG-DNA inh: -8%; EPAC2 antag: inconclusive; EPAC2 agonist: 9%

Results for CCOC(=O)c1ccc(NC(=O)CCc2c(C)nc3c(c(C)nn3C)c2C)cc1 ?
RGS4 inhibitor: 18%; ERG-DNA inh: -3%

How did COc1ccc(-c2nnc(C3CCN(S(=O)(=O)c4cccc(Cl)c4)CC3)o2)cc1 do in these assays?
RGS4 inhibitor: -7%; ERG-DNA inh: 0%

Results for COc1ccccc1NC(=O)COC(=O)c1ccc([N+](=O)[O-])s1 ?
EPAC1 ag: 8%; EPAC1 antagonist: 11µM*; RGS4 inhibitor: 5%; ERG-DNA inh: -2%; EPAC2 antag: inconclusive; EPAC2 agonist: 5%

How did O=C(Nc1ccccc1N1CCOCC1)c1cccc2c(Br)cccc12 do in these assays?
EPAC1 ag: -5%; EPAC1 antagonist: -10%; RGS4 inhibitor: -15%; ERG-DNA inh: -5%; EPAC2 antag: 14µM*; EPAC2 agonist: -2%

What do the screens show for `CC(=O)CCc1oc2ccccc2c1-c1ccccc1`?
EPAC1 ag: 16%; EPAC1 antagonist: -5%; RGS4 inhibitor: 1%; ERG-DNA inh: 9%; EPAC2 antag: 25µM*; EPAC2 agonist: 23%

How did CCOc1ccccc1CNc1ccc(O)cc1 do in these assays?
EPAC1 ag: 2%; EPAC1 antagonist: 4.5µM*; RGS4 inhibitor: inconclusive; ERG-DNA inh: inconclusive; EPAC2 antag: -16%; EPAC2 agonist: 3%

Results for CS(=O)(=O)c1ccc2c(c1)sc1nc(=O)c(/C=C3/C=CC(=O)C(O)=C3)c(N)n12 ?
EPAC1 ag: -5%; EPAC1 antagonist: 50µM*; RGS4 inhibitor: -31%; ERG-DNA inh: 41%; EPAC2 antag: 0%; EPAC2 agonist: 1%

How did CC(NC(=O)/C(C#N)=C/c1ccc(N2CCOCC2)cc1)c1ccccc1 (stereo not given) do in these assays?
EPAC1 ag: 89µM*; EPAC1 antagonist: -23%; RGS4 inhibitor: 12%; ERG-DNA inh: 5%; EPAC2 antag: -3%; EPAC2 agonist: inconclusive

Results for COc1ccc(-c2cc3nc(C)c(CCC(=O)NC4CCCCC4)c(C)n3n2)c(OC)c1 ?
RGS4 inhibitor: -3%; ERG-DNA inh: -4%

Results for Cc1ccc(NC(=O)CSCC(=O)N(C)CCOc2ccc(Cl)cc2)cc1 ?
EPAC1 ag: 6%; EPAC1 antagonist: 1%; RGS4 inhibitor: -12%; ERG-DNA inh: 0%; EPAC2 antag: -15%; EPAC2 agonist: 0%

Results for O=C(CN1CCCC(O)C1)N1c2ccccc2Sc2ccc(C(F)(F)F)cc21 (stereo not given) ?
EPAC1 ag: -1%; EPAC1 antagonist: -5%; RGS4 inhibitor: 32%; ERG-DNA inh: 2%; EPAC2 antag: 4%; EPAC2 agonist: -1%

How did Cc1ccc(C2CC(c3cccs3)=NN2C(=O)CSc2nc(=O)n3cc(C)ccc3n2)cc1 (stereo not given) do in these assays?
EPAC1 ag: 112µM*; EPAC1 antagonist: -10%; RGS4 inhibitor: -10%; ERG-DNA inh: 1%; EPAC2 antag: 7%; EPAC2 agonist: 8%

Results for OCCN(CCO)c1nc(N2CCCCC2)c2nc(N(CCO)CCO)nc(N3CCCCC3)c2n1 ?
EPAC1 ag: 100µM*; EPAC1 antagonist: 190%; RGS4 inhibitor: inconclusive; ERG-DNA inh: -8%; EPAC2 antag: 185%; EPAC2 agonist: 112µM*

How did CNCCc1cnc(CCC(c2ccccc2)c2ccccc2)[nH]1 do in these assays?
RGS4 inhibitor: 5%[56.9 µM]
